From PubChem
GRP78 ERSR act: ER stress response induction in glioma; U87-MG GRP78 promoter luciferase reporter, 16 h; Potency, µM, actives largely listed as activators; actives 0.02% (n = 420,000); further: series mostly up to about 76 µM; nearly all actives have a fitted effect of over 35% in size
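Stably transfected U87-MG glioma cells carrying a GRP78-based luciferase sensor; 16 h compound incubation. Luminescence end-point read 10 min after Bright-Glo addition at room temperature.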
VDR inhibitor: vitamin D3 receptor (human) inhibition | VDR-SRC2-3 peptide fluorescence polarization, 2 h | Potency, µM, hits mostly inhibitors | actives 0.93% (n = 400,000) | AID 504847
Target sequence (P11473 whole entry, looked up): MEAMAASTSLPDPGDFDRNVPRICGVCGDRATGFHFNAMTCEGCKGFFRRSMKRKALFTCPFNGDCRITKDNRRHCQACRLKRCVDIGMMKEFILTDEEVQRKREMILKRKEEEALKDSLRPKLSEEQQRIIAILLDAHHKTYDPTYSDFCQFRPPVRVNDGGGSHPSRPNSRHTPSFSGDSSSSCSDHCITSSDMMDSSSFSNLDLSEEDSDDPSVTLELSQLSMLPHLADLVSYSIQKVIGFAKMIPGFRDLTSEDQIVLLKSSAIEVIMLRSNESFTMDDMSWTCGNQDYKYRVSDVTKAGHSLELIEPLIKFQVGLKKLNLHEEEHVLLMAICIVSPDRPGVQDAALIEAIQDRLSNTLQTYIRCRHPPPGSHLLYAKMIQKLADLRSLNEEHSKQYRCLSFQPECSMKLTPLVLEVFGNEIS
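Fluorescence polarization assay of small-molecule disruption of VDR binding to coregulator peptide SRC2-3. Compounds and controls pin-transferred, then read after 2 h incubation at ambient room temperature.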
G9a inh: inhibitors of human histone lysine methyltransferase G9a; Potency, µM (series often up to 102 µM), hits mostly inhibitors; actives 8.8% (n = 350,000); AID 504332; Q96KQ7; G9a H3K9 monomethylation, AlphaScreen, 2 h; further: nearly all actives have a fitted effect of over 75% in size
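Compounds were preincubated with 20 nM G9a for 15 min, after which biotinylated H3K9 peptide (500 nM) and SAM (20 uM) started a 2 h room-temperature reaction. Monomethylated product was quantified by antibody-based AlphaScreen chemiluminescence.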
Sfp PPTase inh: Sfp phosphopantetheinyl transferase inhibition | Q9F4F7 | Biochemical Sfp PPTase activity, qHTS | actives 3.5% (n = 310,000) | Potency, µM, usual class: inhibitors;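 further: the enzyme is Sfp with the accession as filed and its product quenches rhodamine fluorescence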
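Reaction rates are the 30-min fluorescence difference (ex 525, em 598 nm) in wells containing 15 nM Sfp, 5 uM rhodamine-CoA and 12.5 uM BHQ-2-YbbR at pH 7.6 with 10 mM MgCl2.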
12-LOX inh: ALOX12 (human) lipoxygenase inhibition; purified 12hLO, xylenol orange hydroperoxide absorbance; Potency, µM (series often up to 108 µM), most hits filed as inhibitors; actives 1.1% (n = 580,000); AID 1671190
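Purified human 12hLO (150 nM final) in 25 mM Hepes, 0.01% Triton X-100, pH 7.0 was preincubated 15 min at room temperature with compound. Then 40 uM arachidonic acid was added, 30 min. Hydroperoxide was read by Fe-XO absorbance ratio 573/405 nm.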
Of the large screens only hits and unclear results are named; the others gave an inactive call. The sample as a whole holds a higher share of hits than the screen did. The call rests on the fitted dose curve; in most records, active means well fitted curve in the direction sought with a large enough effect; inconclusive means small, poorly fitted or top-dose-only effect, or another doubt; inactive means no such curve, though single readings can be large; an effect the other way counts as inactive or inconclusive.

CCOc1ccc(Nc2nc(C)c(NC(=O)c3cccc(OC)c3)c(Nc3ccc(OCC)cc3)n2)cc1	G9a inh 11µM, 12-LOX inh inconclusive (no result: Sfp PPTase inh)
CCOc1ccc(-c2ccccc2)cc1C=O	none (no result: GRP78 ERSR act, VDR inhibitor, G9a inh, Sfp PPTase inh)
COCCN1CCCC(c2[nH]ccc2C(=O)N2CCN(c3ccccc3)CC2)C1 (configuration not stated)	none (no result: GRP78 ERSR act, VDR inhibitor, G9a inh, Sfp PPTase inh)
COc1ccccc1OCCn1ccnc1	12-LOX inh inconclusive (no result: G9a inh)
NC(=S)N=Nc1ccc(NN=C(N)N)cc1	VDR inhibitor 18µM, G9a inh inconclusive, Sfp PPTase inh 0.56µM, 12-LOX inh inconclusive
COCCNC(=O)[C@@H]1C[C@H](Oc2ccccc2)CN1S(=O)(=O)c1c(C)noc1C	none (no result: GRP78 ERSR act, VDR inhibitor, G9a inh, Sfp PPTase inh)
Cc1nc(C#N)c(N/N=C/c2cccc(Cl)c2)o1	VDR inhibitor inconclusive, 12-LOX inh 40µM
COc1ccc(OC)c(CNc2ccc3c(c2)CCC3)c1	G9a inh 32µM
Brc1cccc(OCCn2ccnc2)c1	G9a inh 8.9µM, Sfp PPTase inh 56µM, 12-LOX inh inconclusive
COc1ccc(C(=O)Cn2ccsc2=NC(C)=O)cc1	none
CC(=O)C1=NN(c2ccccc2)C(c2cccs2)N1c1ccc(N(C)C)cc1 (configuration not stated)	G9a inh 28µM
Cc1ccc(OCC(=O)N2CCC(N3CC(C)CC(C)C3)CC2)cc1 (configuration not stated)	G9a inh 25µM
O=C(CCCc1nc2ccccc2o1)NCc1ccccc1F	none (no result: GRP78 ERSR act, VDR inhibitor, G9a inh, Sfp PPTase inh)
COc1ccc(C(=O)c2c(C)c3ccccc3n2CC(O)CNC(C)C)cc1 (configuration not stated)	GRP78 ERSR act inconclusive, G9a inh 45µM, Sfp PPTase inh 32µM
CC(C)C(=O)Nc1ccc(NC(=O)CCCC(=O)O)cc1	none (no result: GRP78 ERSR act, VDR inhibitor, G9a inh, Sfp PPTase inh)
Cc1sc(Nc2ccc([N+](=O)[O-])cc2)nc1-c1c(C)n(C)n(-c2ccccc2)c1=O	none
CCCC[C@@H]1CNC(=O)C(=O)N1CC1CCCCC1	none (no result: GRP78 ERSR act, VDR inhibitor, G9a inh, Sfp PPTase inh)
CCOc1ccc(-c2nnc(SCC(=O)NC3CCCC3)nc2-c2ccc(OCC)c(OC)c2)cc1OC	G9a inh inconclusive (no result: Sfp PPTase inh)
COc1cc(CC2COC(=O)C2(O)Cc2ccc(O)c(OC)c2)ccc1O (configuration not stated)	none
O=C(O)c1cccc(NS(=O)(=O)c2ccc(Oc3ccc(S(=O)(=O)Nc4cccc(C(=O)O)c4)cc3)cc2)c1	none (no result: G9a inh, Sfp PPTase inh)
COCC(C)NC(=O)CSc1nc2ccccc2nc1C (configuration not stated)	none (no result: GRP78 ERSR act, VDR inhibitor, G9a inh, Sfp PPTase inh)
Cn1ccnc1SCC(=O)c1c[nH]c2ccccc12	none
COC(=O)[C@@]1(Cc2ccc(OC)cc2)[C@H]2c3cc(C(=O)N4CCCC4)n(Cc4ccc(C)o4)c3C[C@H]2CN1C(=O)c1ccccc1	G9a inh 79µM, Sfp PPTase inh inconclusive (no result: GRP78 ERSR act, VDR inhibitor)
O=C1CSC(=S)N1N=Cc1cccc2ccccc12	12-LOX inh inconclusive (no result: G9a inh, Sfp PPTase inh)
O=C(NCc1cccc(C(F)(F)F)c1)c1ccc2c(c1)CCC2	none (no result: GRP78 ERSR act, VDR inhibitor, G9a inh, Sfp PPTase inh)
O=C(CN1CCN(C(=O)c2ccco2)CC1)Nc1c2c(nc3c1CCC3)CCCC2	G9a inh 6.3µM, Sfp PPTase inh inconclusive, 12-LOX inh inconclusive
COc1ccc(NS(=O)(=O)c2cc(-c3cnc(C4CC4)o3)ccc2C)cc1	G9a inh 50µM, 12-LOX inh inconclusive
COc1ccc(NC2CCCN(C(=O)c3ccc(C)nc3)C2)cc1 (configuration not stated)	G9a inh 40µM
CC(C)N(Cc1cnn(C)c1)S(=O)(=O)c1ccc(Cl)cc1	none (no result: GRP78 ERSR act, VDR inhibitor, G9a inh, Sfp PPTase inh)
COc1cc(OC)cc(C(=O)Nc2cc(-c3nc4cccnc4s3)ccc2C)c1	G9a inh 8.91µM (no result: Sfp PPTase inh)
O=C(Nc1ccc(F)cc1)C1CCN(c2ncnc3c2sc2ncccc23)CC1	none (no result: GRP78 ERSR act, VDR inhibitor, G9a inh, Sfp PPTase inh)
CCn1c(N)c(C(=O)NCCOC)sc1=S	Sfp PPTase inh 56µM, 12-LOX inh inconclusive
O=P(O)(O)C(O)(Cc1cccnc1)P(=O)(O)O	G9a inh 17.8µM
Cc1cccc(NC(=S)NNc2ncc(C(F)(F)F)cc2Cl)c1	12-LOX inh inconclusive
CC(C)(C)NC(=O)c1csc(C(O)c2ccc(C(C)(C)C)cc2)n1 (configuration not stated)	none (no result: GRP78 ERSR act, VDR inhibitor, G9a inh, Sfp PPTase inh)
COc1ccc(-n2c(=O)c(C#N)cc3c(=O)n4cccc(C)c4nc32)cc1	none (no result: GRP78 ERSR act, VDR inhibitor, G9a inh, Sfp PPTase inh)
CCc1ccc(C2c3c(-c4ccccc4)n[nH]c3C(=O)N2c2ccc(C(=O)O)cc2)cc1 (configuration not stated)	VDR inhibitor inconclusive, 12-LOX inh 40µM (no result: Sfp PPTase inh)
O=C(NN1C(=O)c2cc(Br)ccc2NC1c1cc(Br)cc(Br)c1O)c1ccncc1 (configuration not stated)	G9a inh inconclusive, 12-LOX inh 50µM
